From PubChem BioAssay (NCATS)
“And” between values parts separate entries of the source, which are not always exact repeats. Equal values may be shown once. Inconclusive results are not listed. The source made the active and inactive calls. Unless noted, calls come from the whole dose curve; as a rule, active = well fitted curve in either direction with a large enough effect (not every such curve was filed as active); inconclusive = small, poorly fitted or top-dose-only effect, or another doubt; inactive = flat fitted curve, though single readings scatter.

Experiments:
[1] = AP1 Signaling Pathway (AID 357);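 note: ME-180 reporter cells stimulated with EGF at its EC50 level; % is set by controls: 0 for no effect and ±100 for the full control effect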
In short: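 Titration-series screen for positive or negative modulators of EC50 EGF-induced signaling in ME-180 cells carrying an AP-1-driven beta-lactamase reporter. After 5 hours at 37 degrees Celsius, CCF4 460nm/530nm emission ratio gave %Activity; AC50 values derived.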

[2] = NFAT Signaling Pathway (AID 444); conditions: Jurkat NFAT-bla M1, carbachol, beta-lactamase ratio, 5 h; at 17.2 µM (top of the series) unless noted;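 note: carbachol stimulus at about its EC50 of 1 µM final; % is set by controls: 0 for no effect and ±100 for the full control effect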
In short: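 Read-out: CCF4 FRET ratio (460 nm/530 nm) after 1 h RT dye loading, used for %activity and AC50 from titration series. Cells: Jurkat NFAT-β-lactamase/M1 line, treated with compound plus 1 uM carbachol for 5 h, 37 °C.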

[3] = Stat Signaling Pathway (AID 446);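 note: ME-180 cervical cancer cells given 40 pM IL-6 alongside compound; SIE-controlled beta-lactamase reporter measured as 460/530 nm FRET emission ratio; % is set by controls: 0 for no effect and ±100 for the full control effect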
In short: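 Reporter line: ME-180 cervical carcinoma, SIE-beta-lactamase. Treatment: compound with 40 pM IL-6, 5 hrs, 37 C, in low-serum OPTI-MEM with 10 mM HEPES pH 7.3. Detection: 460/530 nm fluorescence.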

[4] = biological target: Glucocorticoid receptor (Homo sapiens) (UniProt P04150); assay: GR-EFC Redistribution (AID 451; calls by dose curve; note: potency is the fitted concentration of half-maximal effect); conditions: CHO-K1 GR-EFC translocation, beta-gal luminescence, 2 h
In short: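 Translocation of GR-ED fusion to nuclear EA restores b-gal, read by luminescence after 1 h room-temperature detection. Engineered CHO-K1 biosensor cells, 1,000/well, exposed 2 h at 37 C to titrations up to 46 uM final.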

[5] = biological target: Mitogen-activated protein kinase 10 (Mus musculus) (UniProt Q61831); assay: JNK3 AlphaScreen Assay (AID 530);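 note: kinase came from lysate of stimulated human HepG2 cells; signal reports phosphorylation of biotinylated GST-cJun 1-79 at Ser73 with 10 µM ATP; % is set by controls: 0 for no effect and ±100 for the full control effect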
In short: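 Room-temperature AlphaScreen kinase assay; pre-activated HepG2 lysate as JNK3 source, biotin-GST-cJun(1-79) substrate, 10 uM ATP, compound 15 min preincubation.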

[6] = biological target: 3',5'-cyclic-AMP phosphodiesterase 4B (Homo sapiens) (UniProt Q07343); assay: qHTS Assay for Inhibitors of PDE-IV (AID 607; active = well fitted activation curve with a large enough effect in the main read-out, with a control signal flat, not every such curve was filed as active; note: % of control where 0% means no effect)
In short: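 Cell-based read-out of cAMP via a modified cyclic nucleotide-gated channel and membrane potential dye (535/590 nm) in HEK293 cells expressing PDE4 endogenously. Compounds tested up to 22.9 uM final; 100 uM RO 20-1724 reference.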

[7] = qHTS Assay for Lipid Storage Modulators (AID 1519; calls by dose curve); conditions: Drosophila S3 cells, BODIPY lipid droplet/cell ratio, laser cytometry, cells loaded with oleic acid
In short: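 Cells seeded at 5,000 per well were treated with compounds over a concentration series and loaded with oleic acid (400 uM, as added). Lipid droplet fluorescence (488 nm excitation, 500-530 nm channel) was read by laser-scanning cytometry and normalized to 20 uM Triacsin C.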

[8] = biological target: Ubiquitin carboxyl-terminal hydrolase 1 (Homo sapiens) (UniProt O94782); assay: Inhibitors of USP1/UAF1: Pilot qHTS (AID 504865; active = well fitted curve in the direction sought with a large enough effect; an effect the other way counts as inactive or inconclusive; note: nearly all actives have a fitted effect of over 35% in size; note: potency is the fitted concentration of half-maximal effect)
In short: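 1nM USP1/UAF1 + cpd, 15 min RT; start w/ Ub-Rho 150nM final; kinetic FL 480/540 nm, 6 reads q60 s. Buffer 50mM HEPES pH 7.8, 0.5mM EDTA, 1mM TCEP, 0.01% Tween-20, 0.1 mg/ml BSA.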

[9] = biological target: Luciferin 4-monooxygenase (Photinus pyralis) (UniProt P08659); assay: Biochemical firefly luciferase enzyme assay for NPC (AID 624030; active = well fitted curve in the direction sought with a large enough effect; an effect the other way counts as inactive or inconclusive;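 note: purified P. pyralis luciferase at 10 nM with luciferin and ATP substrate; 0% = DMSO and -100% = full luciferase inhibition by PTC124 control; nearly all actives have a fitted effect of over 70% in size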)
In short: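 Direct inhibition of firefly luciferase enzyme (10 nM final, 50 mM Tris Acetate) assessed by luminescence within 5 minutes. Percent activity scaled between DMSO and PTC124 positive control, with concentration-effect curves classified by fit quality and response.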

[10] = S16 Schwann cell viability assay (CellTiter-Glo assay) (AID 624031; active = well fitted curve in the direction sought with a large enough effect; an effect the other way counts as inactive or inconclusive;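 note: cellular ATP luminescence as a viability measure; plate controls were DMSO-treated cells for no effect and cell-free wells for full effect; nearly all actives have a fitted effect of over 70% in size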)
In short: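 Untransfected S16 rat Schwann cells; compound 24 h, 37 °C/5% CO2; CellTiter-Glo ATP luminescence. % activity vs no-cell wells and DMSO controls (0%); concentration-effect curves classed by r2, response magnitude, activity.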

[11] = qHTS profiling for inhibitors of Plasmodium falciparum proliferation (AID 504749; active = well fitted curve in the direction sought with a large enough effect; an effect the other way counts as inactive or inconclusive;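 note: 0% = DMSO vehicle and full inhibition = artemisinin control; nearly all actives have a fitted effect of over 60% in size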); conditions: P. falciparum in erythrocytes, SYBR Green DNA, 72 h, at 12.8 µM (top of the series)
In short: (§1)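 Three-day growth assay of blood-stage parasites in erythrocytes (0.3% parasitemia, 2.5% hematocrit) at 37 C, 5% CO2, quantified by SYBR Green DNA staining after overnight detergent lysis.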

C2A = assay: as above; conditions: P. falciparum in erythrocytes, SYBR Green DNA, 72 h; series mostly up to 12.8 µM
In short: as §1

CP191 = assay: as above; conditions: P. falciparum in erythrocytes, SYBR Green DNA, 72 h; series mostly up to 12.8 µM
In short: as §1

CP247 = assay: as above; conditions: P. falciparum in erythrocytes, SYBR Green DNA, 72 h; series mostly up to 12.8 µM
In short: as §1

CP250 = assay: as above; conditions: P. falciparum in erythrocytes, SYBR Green DNA, 72 h; series mostly up to 12.8 µM
In short: as §1

CP256 = assay: as above; conditions: P. falciparum in erythrocytes, SYBR Green DNA, 72 h; series mostly up to 12.8 µM
In short: as §1

FAB9 = assay: as above; conditions: P. falciparum in erythrocytes, SYBR Green DNA, 72 h; series mostly up to 12.8 µM
In short: as §1

JCK = assay: as above; conditions: P. falciparum in erythrocytes, SYBR Green DNA, 72 h; series mostly up to 12.8 µM
In short: as §1

PC49 = assay: as above; conditions: P. falciparum in erythrocytes, SYBR Green DNA, 72 h; series mostly up to 12.8 µM
In short: as §1

[12] = biological target: Glucocorticoid receptor (Homo sapiens) (UniProt P04150); assay: GR-GFP Redistribution (AID 450;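 active = compounds whose dose series gives a full or clear partial fitted curve of increased nuclear translocation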; note: potency is the fitted concentration of half-maximal effect); conditions: U2OS GR-GFP nuclear translocation, laser cytometry, 2 h
[13] = measured here: cell count channel max response
[14] = measured here: lipid channel max response

Chain of Luciferin 4-monooxygenase (Photinus pyralis) (P08659 whole entry, looked up): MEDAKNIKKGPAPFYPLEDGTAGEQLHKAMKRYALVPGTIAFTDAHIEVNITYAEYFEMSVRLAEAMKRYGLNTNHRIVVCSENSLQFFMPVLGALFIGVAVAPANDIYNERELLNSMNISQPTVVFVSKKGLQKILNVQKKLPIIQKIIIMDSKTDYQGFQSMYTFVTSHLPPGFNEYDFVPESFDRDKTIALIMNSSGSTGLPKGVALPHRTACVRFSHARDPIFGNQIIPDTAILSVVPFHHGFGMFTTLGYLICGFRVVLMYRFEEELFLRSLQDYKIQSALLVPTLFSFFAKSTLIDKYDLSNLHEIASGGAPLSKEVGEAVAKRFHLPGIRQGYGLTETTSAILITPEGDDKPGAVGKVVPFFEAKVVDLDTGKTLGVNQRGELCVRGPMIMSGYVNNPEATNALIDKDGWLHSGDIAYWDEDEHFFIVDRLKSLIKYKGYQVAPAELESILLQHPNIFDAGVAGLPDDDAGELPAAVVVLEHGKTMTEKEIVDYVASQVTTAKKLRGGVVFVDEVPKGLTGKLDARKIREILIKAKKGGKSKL
Chain of Glucocorticoid receptor (Homo sapiens) (P04150 whole entry, looked up, the tested form may be a part): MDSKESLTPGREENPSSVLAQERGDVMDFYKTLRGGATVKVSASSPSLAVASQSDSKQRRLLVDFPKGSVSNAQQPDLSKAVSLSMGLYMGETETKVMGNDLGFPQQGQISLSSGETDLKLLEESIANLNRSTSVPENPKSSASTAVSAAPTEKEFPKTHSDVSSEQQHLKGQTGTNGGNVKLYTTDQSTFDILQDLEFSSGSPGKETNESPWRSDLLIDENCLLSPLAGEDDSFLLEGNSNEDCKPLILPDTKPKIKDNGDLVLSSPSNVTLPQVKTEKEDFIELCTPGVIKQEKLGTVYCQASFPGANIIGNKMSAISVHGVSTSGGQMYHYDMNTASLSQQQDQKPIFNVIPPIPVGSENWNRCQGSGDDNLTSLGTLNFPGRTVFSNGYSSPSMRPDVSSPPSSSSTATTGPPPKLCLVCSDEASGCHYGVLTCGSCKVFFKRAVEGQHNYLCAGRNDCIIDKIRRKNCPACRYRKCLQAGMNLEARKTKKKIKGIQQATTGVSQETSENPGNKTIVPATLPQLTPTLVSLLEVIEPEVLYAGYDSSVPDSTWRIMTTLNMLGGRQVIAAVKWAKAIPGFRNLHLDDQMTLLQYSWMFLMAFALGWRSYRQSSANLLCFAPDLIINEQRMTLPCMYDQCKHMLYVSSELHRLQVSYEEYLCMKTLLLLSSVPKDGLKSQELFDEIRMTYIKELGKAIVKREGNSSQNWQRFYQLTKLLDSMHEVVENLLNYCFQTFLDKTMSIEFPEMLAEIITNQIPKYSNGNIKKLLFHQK
Chain of Ubiquitin carboxyl-terminal hydrolase 1 (Homo sapiens) (O94782 whole entry, looked up): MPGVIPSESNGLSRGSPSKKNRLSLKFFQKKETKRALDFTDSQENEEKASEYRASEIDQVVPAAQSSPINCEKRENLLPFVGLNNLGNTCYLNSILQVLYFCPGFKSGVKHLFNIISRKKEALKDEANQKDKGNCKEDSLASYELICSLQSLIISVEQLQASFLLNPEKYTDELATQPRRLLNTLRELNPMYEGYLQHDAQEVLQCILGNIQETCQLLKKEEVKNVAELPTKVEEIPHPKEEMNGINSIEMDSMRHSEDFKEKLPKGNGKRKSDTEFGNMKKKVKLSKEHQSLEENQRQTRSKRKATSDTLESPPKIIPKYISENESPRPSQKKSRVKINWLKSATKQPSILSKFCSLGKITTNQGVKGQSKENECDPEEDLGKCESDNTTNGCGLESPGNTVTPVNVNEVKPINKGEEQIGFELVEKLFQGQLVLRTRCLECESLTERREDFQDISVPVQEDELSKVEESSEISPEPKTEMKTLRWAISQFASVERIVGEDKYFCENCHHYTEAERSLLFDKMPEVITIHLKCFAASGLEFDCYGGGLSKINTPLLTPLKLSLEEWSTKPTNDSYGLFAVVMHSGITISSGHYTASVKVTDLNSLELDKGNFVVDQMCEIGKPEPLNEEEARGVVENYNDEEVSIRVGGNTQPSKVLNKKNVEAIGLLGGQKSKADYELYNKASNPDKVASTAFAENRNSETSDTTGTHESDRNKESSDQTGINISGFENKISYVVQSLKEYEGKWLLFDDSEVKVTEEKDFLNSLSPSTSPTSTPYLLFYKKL
Chain of 3',5'-cyclic-AMP phosphodiesterase 4B (Homo sapiens) (Q07343 whole entry, looked up): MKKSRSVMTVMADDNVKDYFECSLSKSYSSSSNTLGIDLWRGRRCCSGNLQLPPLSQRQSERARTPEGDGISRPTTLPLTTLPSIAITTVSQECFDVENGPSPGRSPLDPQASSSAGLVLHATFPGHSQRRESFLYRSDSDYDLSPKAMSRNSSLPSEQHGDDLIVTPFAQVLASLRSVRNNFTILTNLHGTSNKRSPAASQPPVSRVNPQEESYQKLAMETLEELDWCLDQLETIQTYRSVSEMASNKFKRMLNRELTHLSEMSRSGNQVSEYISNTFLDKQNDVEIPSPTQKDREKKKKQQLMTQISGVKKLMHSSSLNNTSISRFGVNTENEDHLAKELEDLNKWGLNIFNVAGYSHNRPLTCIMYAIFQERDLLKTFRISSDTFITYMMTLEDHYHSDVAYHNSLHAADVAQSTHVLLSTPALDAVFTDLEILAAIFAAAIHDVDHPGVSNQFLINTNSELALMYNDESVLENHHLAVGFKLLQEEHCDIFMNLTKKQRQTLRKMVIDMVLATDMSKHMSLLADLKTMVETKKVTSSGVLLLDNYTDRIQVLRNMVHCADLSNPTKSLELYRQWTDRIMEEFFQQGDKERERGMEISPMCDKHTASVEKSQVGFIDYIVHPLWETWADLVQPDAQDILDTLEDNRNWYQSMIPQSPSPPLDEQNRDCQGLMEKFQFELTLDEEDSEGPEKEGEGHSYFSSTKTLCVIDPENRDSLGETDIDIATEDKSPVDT

CCCCC[C@H](O)/C=C\[C@H]1[C@H](C/C=C\CCCC(=O)O)[C@@H](O)C[C@H]1O (tested in a mixture with another compound)
14.3%: max response [7, 13]
13.4%: max response [7, 14]
inactive: outcome [1] | activity change, negative = inhibition [2] 11.1% | outcome [3] | Potency [4] > 20.6 µM | Potency [5] | outcome [6] | activity change, negative = inhibition ([7]; at 25.7 µM (top of the series)) -0.941% | Potency [8] | Potency [9] | outcome [10] | activity, negative = inhibition ([11]; parasite line A) -9.08% | activity, negative = inhibition ([11]; parasite line B) -0.0944% | Potency (C2A) | Potency (CP191) | Potency (CP247) | Potency (CP250) | Potency (CP256) | Potency (FAB9) | Potency (JCK) | Potency (PC49)

C[N+]1(C)CCC[C@H]1C(=O)[O-]
inactive: outcome [1] | activity change, negative = inhibition [2] -2.21% | outcome [3] | Potency [12] > 20.6 µM | Potency [4] > 20.6 µM | Potency [5] | outcome [6] | activity change, negative = inhibition ([7]; at 25.7 µM (top of the series)) -1.16%
6.12%: max response [7, 13]
4.64%: max response [7, 14]

CC(=O)OCC(=O)[C@@]1(OC(C)=O)[C@H](C)C[C@H]2[C@@H]3C[C@H](F)C4=CC(=O)C=C[C@@]4(C)[C@]3(F)[C@H](O)C[C@@]21C
-17.2%: max response [7, 14]
active: Potency [12] 0.00203 µM | Potency [4] 0.0775 µM
inactive: outcome [1] | activity change, negative = inhibition [2] 4% | outcome [3] | Potency [5] | outcome [6] | activity change, negative = inhibition ([7]; at 25.7 µM (top of the series)) -2.11% | Potency [8]
-15.4%: max response [7, 13]

S=C(NC1CCCCC1)N1CCC([C@H]2C=NC=N2)CC1
-0.275%: max response [7, 13]
inactive: outcome [1] | activity change, negative = inhibition [2] -11% | outcome [3] | Potency [12] > 20.6 µM | Potency [4] > 20.6 µM | Potency [5] | outcome [6] | activity change, negative = inhibition ([7]; at 25.7 µM (top of the series)) 2.27% | Potency [8]
2.69%: max response [7, 14]

CS(=O)(=O)c1ccc([C@H](O)[C@H](CO)NC(=O)C(Cl)Cl)cc1
3.5%: max response [7, 13]
inactive: outcome [1] | activity change, negative = inhibition [2] 1.44% | outcome [3] | Potency [12] > 20.6 µM | Potency [4] > 20.6 µM | Potency [5] | outcome [6] | activity change, negative = inhibition ([7]; at 25.7 µM (top of the series)) -0.717% | Potency [8] | Potency [9] | outcome [10] | activity, negative = inhibition ([11]; parasite line A) -20.3% | activity, negative = inhibition ([11]; parasite line B) -19.1% | Potency (C2A) | Potency (CP191) | Potency (CP247) | Potency (CP250) | Potency (FAB9) | Potency (JCK) | Potency (PC49)
5.27%: max response [7, 14]

Cc1n[nH]c(=O)[nH]c1=O
inactive: outcome [1] | activity change, negative = inhibition [2] -10% | outcome [3] | Potency [12] > 20.6 µM | Potency [4] > 20.6 µM | outcome [6] | activity change, negative = inhibition ([7]; at 25.7 µM (top of the series)) 1.08% | Potency [8]
-2.21%: max response [7, 13]
-2.22%: max response [7, 14]

COc1ccc([C@@H]2CC(=O)c3c(O)cc(O)cc3O2)cc1O
-2.83%: max response [7, 14]
-5.78%: max response [7, 13]
inactive: outcome [1] | activity change, negative = inhibition [2] -2.52% | outcome [3] | Potency [12] > 20.6 µM and > 46 µM | Potency [4] > 20.6 µM and > 46 µM | Potency [5] | outcome [6] | activity change, negative = inhibition ([7]; at 25.7 µM (top of the series)) 0.892% | Potency [8]

C=C1CC[C@H](O)C/C1=C/C=C1\CCC[C@]2(C)[C@H]1CC[C@H]2[C@@H](C)/C=C\[C@@H](C)C(C)C
-2.49%: max response [7, 13]
inactive: outcome [1] | activity change, negative = inhibition [2] 1.42% | outcome [3] | Potency [12] > 20.6 µM | Potency [4] > 20.6 µM | outcome [6] | activity change, negative = inhibition ([7]; at 25.7 µM (top of the series)) 0.549% | Potency [8]
-2.71%: max response [7, 14]

Fc1ccc(Nc2nc(-c3cccnc3)nc3ccccc23)cc1
0.257%: max response [7, 14]
active: Potency [8] 39.8 µM
-6.31%: max response [7, 13]
inactive: outcome [1] | activity change, negative = inhibition [2] -9.74% [at 7.69 µM] | outcome [3] | Potency [12] > 46 µM | Potency [4] > 46 µM | Potency [5] | activity change, negative = inhibition ([7]; at 57.5 µM (top of the series)) 7.7%

C=C1C[C@@]23C[C@]1(O)CC[C@@H]2[C@]12C=C[C@@H](O)[C@](C)(C(=O)O1)[C@H]2[C@H]3C(=O)O
0.159%: max response [7, 13]
3.63%: max response [7, 14]
inactive: outcome [1] | activity change, negative = inhibition [2] -11.2% | outcome [3] | Potency [12] > 20.6 µM | Potency [4] > 20.6 µM | Potency [5] | outcome [6] | activity change, negative = inhibition ([7]; at 25.7 µM (top of the series)) 1.67% | Potency [8]

O=C1OCCN1/N=C\c1ccc([N+](=O)[O-])o1
inactive: outcome [1] | activity change, negative = inhibition [2] -2.86% | outcome [3] | Potency [4] > 20.6 µM | Potency [5] | outcome [6] | activity change, negative = inhibition ([7]; at 25.7 µM (top of the series)) -2% | Potency [8]
-14.3%: max response [7, 14]
-13.3%: max response [7, 13]

COc1ccc(OC)c([C@H](O)CNC(=O)CN)c1
-0.25%: max response [7, 14]
0.279%: max response [7, 13]
inactive: outcome [1] | activity change, negative = inhibition [2] -3.71% | outcome [3] | Potency [4] > 20.6 µM | Potency [5] | outcome [6] | activity change, negative = inhibition ([7]; at 25.7 µM (top of the series)) 0.926% | Potency [8] | Potency [9] | outcome [10] | activity, negative = inhibition ([11]; parasite line A) -3.94% | activity, negative = inhibition ([11]; parasite line B) 1.53% | Potency (C2A) | Potency (CP191) | Potency (CP247) | Potency (CP250) | Potency (CP256) | Potency (FAB9) | Potency (JCK) | Potency (PC49)

NC[C@@H]1O[C@H](O[C@H]2[C@H](O)[C@@H](O[C@H]3[C@H](O)[C@H](N)C[C@H](N)[C@H]3O[C@@H]3O[C@H](CO)[C@@H](O)[C@H](O)[C@@H]3N)O[C@H]2CO)[C@@H](N)[C@H](O)[C@@H]1O
-10.9%: max response [7, 13]
-14.4%: max response [7, 14]
inactive: outcome [1] | activity change, negative = inhibition [2] -6.33% | outcome [3] | Potency [12] > 20.6 µM | Potency [4] > 20.6 µM | Potency [5] | outcome [6] | activity change, negative = inhibition ([7]; at 25.7 µM (top of the series)) -3.71%
